Laboratory results as given in the supplement of paper PMC8975748.
Where a name gives a salt, the structure may show the parent alone.

Each compound was assayed on Saccharomyces cerevisiae BY4741 SeMeCo community (assay: z-score of subpopulation abundance vs DMSO median, subpopulation auxotrophic for H; higher = larger share of this subpopulation than in DMSO controls). Conditions: 10 µM; 24 h; SM minimal medium; subpopulation (auxotrophy): H.
Method: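 Fluorescent four-plasmid SeMeCo (self-establishing metabolically cooperating S. cerevisiae BY4741 community; plasmids pH-mRuby2, pL-mWasabi, pU-eCFP, pM-TagRFP657) was grown 24 h in minimal SM medium with each Selleck FDA-approved drug at 10 µM in 384-well plates. Cells were fixed and imaged by high-content confocal microscopy. For each auxotrophic subpopulation (and the prototroph), a z-score gives the deviation from the DMSO vehicle-control population median.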

SMILES | z-score of subpopulation abundance
CN1CC2c3ccccc3Oc3ccc(Cl)cc3C2C1 (stereo not given) [Asenapine maleate] | -0.64
O=C1NC(=O)C(c2ccccc2)(c2ccccc2)N1 [Phenytoin] | -0.22
CCOC(=O)C1=C[C@]2(CC)CCCN3CCc4c(n1c1ccccc41)[C@@H]32 [Vinpocetine] | -0.46
C[N+](C)(C)CCO.[Cl-] [Choline Chloride] | -0.8
Cc1nccn1CC1CCc2c(c3ccccc3n2C)C1=O (stereo not given) [Ondansetron Hydrochloride Dihydrate] | -0.54
CC[C@H]1OC(=O)[C@H](C)[C@@H](O[C@H]2C[C@@](C)(OC)[C@@H](O)[C@H](C)O2)[C@H](C)[C@@H](O[C@@H]2O[C@H](C)C[C@H](N(C)C)[C@H]2O)[C@](C)(O)C[C@@H](C)C(=O)[C@H](C)[C@H]2OC(=O)O[C@@]21C [Erythromycin Cyclocarbonate] | 2.08
CCCOc1ccc2[nH]c(NC(=O)OC)nc2c1 [Oxibendazole] | 0.1
O=C1CCc2ccc(OCCCCN3CCN(c4cccc(Cl)c4Cl)CC3)cc2N1 [Aripiprazole] | 0.82
COC(=O)Nc1nc2cc([S+]([O-])c3ccccc3)ccc2[nH]1 (stereo not given) [Oxfendazole] | 0.08
Cc1c(Nc2ncccc2C(=O)O)cccc1C(F)(F)F [Flunixin Meglumin] | -0.33
CNCCC(Oc1ccc(C(F)(F)F)cc1)c1ccccc1 (stereo not given) [Fluoxetine HCl] | -0.47
O=C(NCCN1CCOCC1)c1ccc(Cl)cc1 | -0.65
Cn1cc(C(=O)[C@@H]2CCc3[nH]cnc3C2)c2ccccc21 [Ramosetron Hydrochloride] | -0.29
CC(C)[N+](C)(CCOC(=O)C1c2ccccc2Oc2ccccc21)C(C)C [Propantheline bromide] | 0.9
CC1(C)S[C@@H]2[C@H](NC(=O)[C@H](C(=O)O)c3ccsc3)C(=O)N2[C@H]1C(=O)O [Ticarcillin sodium] | 0.6
O=[N+]([O-])c1ccc(O)c2ncccc12 [Nitroxoline] | 9.75
Cc1c(-c2ccc(O)cc2)n(Cc2ccc(OCCN3CCCCCC3)cc2)c2ccc(O)cc12 [Bazedoxifene Acetate] | 0.29
CCN(CC)CCNC(=O)c1cc(Cl)c(N)cc1OC [Metoclopramide HCl] | -1.04
Oc1ccc([C@H]2COc3cc(O)ccc3C2)cc1 [Equol] | -0.53
Cc1[nH]cnc1CN1CCc2c(c3ccccc3n2C)C1=O [Alosetron Hydrochloride] | -0.22

SMILES | z-score of subpopulation abundance
N=C(N)NC(=N)N1CCOCC1 [Moroxydine HCl] | -0.19
CC(=O)NO [Acetohydroxamic acid] | 0.14
CO/N=C(\C(=O)N[C@@H]1C(=O)N2C(C(=O)O)=C(Cn3ccc(=N)n3CCO)CS[C@H]12)c1csc(N)n1 [Cefoselis Sulfate] | -1.31
CN1[C@@H]2CC[C@H]1C[C@@H](OC(=O)c1c[nH]c3ccccc13)C2 [Tropisetron HCl] | -0.68
Nc1ccc(S(=O)(=O)c2ccc(N)cc2)cc1 [Dapson] | 0.61
CC/C(=C(/CC)c1ccc(O)cc1)c1ccc(O)cc1 [Diethylstilbestrol] | 0.17
CCCN(CCc1cccs1)[C@H]1CCc2c(O)cccc2C1 [Rotigotine] | -0.04
Cc1c(Cl)cccc1Nc1ccccc1C(=O)O [Tolfenamic Acid] | -1.01
CC1(C)S[C@@H]2[C@H](NC(=O)Cc3ccccc3)C(=O)N2[C@H]1C(=O)O [Penicillin G Sodium] | -0.3
COc1ccccc1OCC(O)CN1CCN(CC(=O)Nc2c(C)cccc2C)CC1 (stereo not given) [Ranolazine] | -0.13
CC1(C)S[C@@H]2[C@H](NC(=O)[C@H](N)c3ccccc3)C(=O)N2[C@H]1C(=O)OCOC(=O)[C@@H]1N2C(=O)C[C@H]2S(=O)(=O)C1(C)C [Sultamicillin] | 1.56
CN(C)[C@@H]1C(=O)C(C(N)=O)=C(O)[C@@]2(O)C(=O)C3=C(O)c4c(O)ccc(Cl)c4[C@@H](O)[C@H]3C[C@@H]12 [Demeclocycline HCl] | 0.67
CC1=C(C(=O)O)N2C(=O)[C@@H](NC(=O)[C@H](N)c3ccccc3)[C@H]2SC1 [Cephalexin] | 0.56
Clc1ccc(CCC(Cn2ccnc2)Sc2c(Cl)cccc2Cl)cc1 (stereo not given) [Butoconazole nitrate] | 30.8
COC(=O)C1=C(C#N)NC(C)=C(C(=O)OC(C)C)C1c1cccc([N+](=O)[O-])c1 (stereo not given) [Nilvadipine] | 1.45
CN[C@@H]1[C@@H](O)[C@@H](O[C@@H]2[C@@H](O)[C@H](O[C@H]3O[C@H](CN)[C@@H](O)[C@H](O)[C@H]3O)[C@@H](N)C[C@H]2NC(=O)[C@@H](O)CN)OC[C@]1(C)O [Isepamicin Sulphate] | -0.38
CCCc1nn(C)c2c(=O)[nH]c(-c3cc(S(=O)(=O)N4CCN(C)CC4)ccc3OCC)nc12 [Sildenafil] | -2.48
COc1cc(NS(=O)(=O)c2ccc(N)cc2)ncn1 [Sulfamonomethoxine] | -0.96
N#Cc1ccc2[nH]cc(CCCCN3CCN(c4ccc5oc(C(N)=O)cc5c4)CC3)c2c1 [Vilazodone] | 0
Nc1c2c(nc3ccccc13)CCCC2 [Tacrine hydrochloride hydrate] | -0.99
